# Many of the other results were omitted from the sample, so the strongest signals are more common in it than they were.
# Legend:
# Test in all cases: glycan array binding signal (z-score within array); higher = stronger binding
# Conditions in all cases: glycan notation: IUPAC condensed, linker removed; mutation: D22R
# [1] = target: GalNAc4S6S(b1-4)GlcNAc
# Method in brief: (§1)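 Arrays were curated from the Consortium for Functional Glycomics database, 3228 in total, and kept only where the protein sequence was available. Binding is expressed as a within-array Z-score. This score was averaged across arrays of the same protein sequence at different concentrations or buffers and across linkers, and negative values can be read as non-binding.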
# [2] = target: GlcA(b1-6)Gal
# Method in brief: as §1
# [3] = target: GlcNAc(a1-4)Gal(b1-4)GlcNAc(b1-3)Gal(b1-4)GlcNAc(b1-3)Gal(b1-4)GlcNAc
# Method in brief: as §1
# [4] = target: GlcNAc(b1-3)Fuc
# Method in brief: as §1
# [5] = target: GlcNAc(b1-3)Gal
# Method in brief: as §1
# [6] = target: GlcNAc(b1-3)Gal(b1-4)GlcNAc(b1-2)[GlcNAc(b1-3)Gal(b1-4)GlcNAc(b1-6)]Man(a1-6)[GlcNAc(b1-3)Gal(b1-4)GlcNAc(b1-2)Man(a1-3)]Man(b1-4)GlcNAc(b1-4)GlcNAc
# Method in brief: as §1
# [7] = target: GlcNAc(b1-3)Gal(b1-4)GlcNAc(b1-3)Gal(b1-4)GlcNAc(b1-3)Gal(b1-4)GlcNAc(b1-3)Gal(b1-4)GlcNAc(b1-2)[GlcNAc(b1-3)Gal(b1-4)GlcNAc(b1-3)Gal(b1-4)GlcNAc(b1-3)Gal(b1-4)GlcNAc(b1-3)Gal(b1-4)GlcNAc(b1-6)]Man(a1-6)[GlcNAc(b1-3)Gal(b1-4)GlcNAc(b1-3)Gal(b1-4)GlcNAc(b1-3)Gal(b1-4)GlcNAc(b1-3)Gal(b1-4)GlcNAc(b1-2)Man(a1-3)]Man(b1-4)GlcNAc(b1-4)[Fuc(a1-6)]GlcNAc
# Method in brief: as §1
# [8] = target: GlcNAc(b1-3)Gal(b1-4)GlcNAc(b1-6)[GlcNAc(b1-3)]Gal(b1-4)GlcNAc
# Method in brief: as §1
# [9] = target: GlcNAc(b1-3)GalNAc
# Method in brief: as §1
# [10] = target: GlcNAc(b1-4)[GlcNAc(b1-6)]GalNAc
# Method in brief: as §1
# [11] = target: GlcNAc(b1-6)Gal(b1-4)GlcNAc
# Method in brief: as §1
# [12] = target: Neu5Ac(a2-3)Gal(b1-3)GlcNAc(b1-2)Man(a1-3)[GlcNAc(b1-4)][Neu5Ac(a2-3)Gal(b1-3)GlcNAc(b1-2)Man(a1-6)]Man(b1-4)GlcNAc(b1-4)GlcNAc
# Method in brief: as §1
# [13] = target: Neu5Ac(a2-3)Gal(b1-3)[Neu5Ac(a2-6)]GlcNAc(b1-3)[Fuc(a1-3)[Gal(b1-4)]GlcNAc(b1-6)]Gal(b1-4)Glc
# Method in brief: as §1
# [14] = target: Neu5Ac(a2-3)Gal(b1-3)]Neu5Ac(a2-3)Gal(b1-4)]GlcNAc
# Method in brief: as §1
# [15] = target: Neu5Ac(a2-3)Gal(b1-4)GlcNAc(b1-2)[Neu5Ac(a2-3)Gal(b1-4)GlcNAc(b1-4)]Man(a1-3)[GlcNAc(b1-4)][Neu5Ac(a2-3)Gal(b1-4)GlcNAc(b1-4)Man(a1-6)]Man(b1-4)GlcNAc(b1-4)GlcNAc
# Method in brief: as §1
# [16] = target: Neu5Ac(a2-3)Gal(b1-4)GlcNAc(b1-3)Gal(b1-4)[Fuc(a1-3)]GlcNAc
# Method in brief: as §1
# [17] = target: Neu5Ac(a2-3)Gal(b1-4)[Fuc(a1-3)]GlcNAc(b1-3)Gal(b1-4)[Fuc(a1-3)]GlcNAc(b1-3)Gal(b1-4)[Fuc(a1-3)]GlcNAc
# Method in brief: as §1
# [18] = target: Neu5Ac(a2-6)Gal(b1-4)GlcNAc(b1-2)Man
# Method in brief: as §1
# [19] = target: Neu5Ac(a2-6)Gal(b1-4)GlcNAc(b1-3)Gal(b1-3)GlcNAc
# Method in brief: as §1
# [20] = target: Neu5Ac(a2-6)Gal(b1-4)GlcNAc(b1-3)Gal(b1-4)GlcNAc(b1-3)Gal(b1-4)GlcNAc(b1-2)Man(a1-3)[Neu5Ac(a2-6)Gal(b1-4)GlcNAc(b1-3)Gal(b1-4)GlcNAc(b1-3)Gal(b1-4)GlcNAc(b1-2)Man(a1-6)]GalNAc
# Method in brief: as §1
# [21] = target: Neu5Ac(a2-6)Gal(b1-4)GlcNAc(b1-3)Gal(b1-4)GlcNAc(b1-3)[Neu5Ac(a2-6)Gal(b1-4)GlcNAc(b1-3)Gal(b1-4)GlcNAc(b1-6)]GalNAc
# Method in brief: as §1
# [22] = target: Neu5Ac(a2-6)Gal(b1-4)GlcNAc(b1-3)GalNAc
# Method in brief: as §1
# [23] = target: Neu5Ac(a2-6)Gal(b1-4)GlcNAc(b1-6)[Gal(b1-3)]GalNAc
# Method in brief: as §1
# [24] = target: Neu5Ac(a2-6)GalNAc
# Method in brief: as §1
# [25] = target: Neu5Ac(a2-8)Neu5Ac(a2-8)Neu5Ac(a2-3)[GalNAc(b1-4)]Gal(b1-4)Glc
# Method in brief: as §1
# [26] = target: Neu5Ac(b2-6)Gal(b1-4)GlcNAc
# Method in brief: as §1
binder,measurement,setting,value
MpL2 (Macrolepiota procera) (protein) MSTQVSSGQTYKITNVKAGTVIRLSGEDNKSIIGYPYHSGKNQQWTFNWTGKAWTLRSASSGSYLGIEGTPADGTRLVAVNDPFEWHIWRDEANENAFRIFVPFTNYNLDLSGYGDTTPGTPVQLWWTWEGLHQTWTIDRP,glycan array binding signal (z-score),[1],-0.021
same,glycan array binding signal (z-score),[2],9.35
same,glycan array binding signal (z-score),[3],-0.264
same,glycan array binding signal (z-score),[4],0.069
same,glycan array binding signal (z-score),[5],-0.201
same,glycan array binding signal (z-score),[6],1.11
same,glycan array binding signal (z-score),[7],0.58
same,glycan array binding signal (z-score),[8],-0.264
same,glycan array binding signal (z-score),[9],-0.361
same,glycan array binding signal (z-score),[10],-0.082
same,glycan array binding signal (z-score),[11],-0.168
same,glycan array binding signal (z-score),[12],0.519
same,glycan array binding signal (z-score),[13],0.292
same,glycan array binding signal (z-score),[14],-0.346
same,glycan array binding signal (z-score),[15],-0.638
same,glycan array binding signal (z-score),[16],-0.58
same,glycan array binding signal (z-score),[17],-0.574
same,glycan array binding signal (z-score),[18],-0.185
same,glycan array binding signal (z-score),[19],0.558
same,glycan array binding signal (z-score),[20],2.64
same,glycan array binding signal (z-score),[21],2.97
same,glycan array binding signal (z-score),[22],-0.516
same,glycan array binding signal (z-score),[23],-0.069
same,glycan array binding signal (z-score),[24],-0.42
same,glycan array binding signal (z-score),[25],0.163
same,glycan array binding signal (z-score),[26],0.011
